Source: publication PMC11995724, “Antibiotic target discovery by integrated phenotypic and activity-based profiling of electrophilic fragments” (Cell chemical biology, 2025)
Out of some 3,200 compounds screened, about 75 (2%) showed an effect of 50% or more. The sample holds strong results, similar compounds and a random draw of the others, so the mix is not that of the screen.

system: T1, S. aureus MSSA476; set-up: species or system S. aureus MSSA476 (TSB) or V. cholerae SAD30 (LB); 384-well bacterial growth screen at 25 uM, OD600 relative to DMSO control; settings: relative growth, OD600, TSB; 25 µM; inhibitor
T1 construct: MSSA476

SMILES | % of control remaining
O=C(CCl)Nc1cccc(Oc2ccccc2)c1 [4-P19, 2-chloro-N-(3-phenoxyphenyl)acetamide] | 90.7099%
Cc1cc(C(=O)CCl)c(C)n1-c1ccc(C(F)(F)F)cc1 [10-J14, 2-chloro-1-{2,5-dimethyl-1-[4-(trifluoromethyl)phenyl]-1H-pyrrol-3-yl}ethan-1-one] | 0%
Cc1cc(C(=O)CCl)c(C)n1-c1ccc(C(C)(C)C)cc1 [10-N20, 1-[1-(4-tert-butylphenyl)-2,5-dimethyl-1H-pyrrol-3-yl]-2-chloroethan-1-one] | 101.875%
Cc1cc(C(=O)CCl)c(C)n1-c1ccc(OC(F)F)c(Cl)c1 [10-K04, 2-chloro-1-{1-[3-chloro-4-(difluoromethoxy)phenyl]-2,5-dimethyl-1H-pyrrol-3-yl}ethan-1-one] | 0%
C=CC(=O)N1CCC(C(=O)Nc2ccc(CC)cc2)CC1 [3-J12, N-(4-ethylphenyl)-1-(prop-2-enoyl)piperidine-4-carboxamide] | 97.5185%
CCOc1ccccc1NC(=O)C(C#N)=Cc1c(F)cccc1F [8-G21, 2-cyano-3-(2,6-difluorophenyl)-N-(2-ethoxyphenyl)prop-2-enamide] | 69.3776%
CCN(CC)C(=O)c1cccc(NC(=O)CCl)c1 [5-I03, 3-(2-chloroacetamido)-N,N-diethylbenzamide] | 102.732%
CCOc1ccc(C=C(C#N)C(=O)Nc2cccc3ncccc23)cc1 [8-A07, 2-cyano-3-(4-ethoxyphenyl)-N-(quinolin-5-yl)prop-2-enamide] | 131.452%
Cc1cc(C(=O)CCl)c(C)n1C(C)c1ccccc1 (stereo not drawn) [10-P17, 2-chloro-1-[2,5-dimethyl-1-(1-phenylethyl)-1H-pyrrol-3-yl]ethan-1-one] | 101.563%
O=C1CCCc2cc(C(=O)CCl)ccc2N1 [10-M20, 7-(2-chloroacetyl)-2,3,4,5-tetrahydro-1H-1-benzazepin-2-one] | 137.5%
CC(=O)N1CCc2cc(C(=O)C(C)Cl)ccc21 (stereo not shown) [10-L22, 1-(1-acetyl-2,3-dihydro-1H-indol-5-yl)-2-chloropropan-1-one] | 124.375%
CC(=O)N(C)Cc1ccc(C(=O)CCl)cc1 [10-H04, N-{[4-(2-chloroacetyl)phenyl]methyl}-N-methylacetamide] | 111.875%
CC(c1ccc(C(F)(F)F)cc1F)N(C)C(=O)CCl (stereo not shown) [7-P18, 2-chloro-N-{1-[2-fluoro-4-(trifluoromethyl)phenyl]ethyl}-N-methylacetamide] | 94.5055%
N#CC(=Cc1cc2ccccc2o1)C(=O)NCc1ccco1 [9-O08, 3-(1-benzofuran-2-yl)-2-cyano-N-[(furan-2-yl)methyl]prop-2-enamide] | 115.056%
CN(C)c1ccc(C=C(C#N)C(=O)N2CCC2)cc1 [9-A14, 2-(azetidine-1-carbonyl)-3-[4-(dimethylamino)phenyl]prop-2-enenitrile] | 86.8914%
CCCc1ccc(-c2csc(NC(=O)CCl)n2)cc1 [4-C09, 2-chloro-N-[4-(4-propylphenyl)-1,3-thiazol-2-yl]acetamide] | 5.717%
CC(c1ccc(C(F)(F)F)c(Cl)c1)N(C)C(=O)CCl (stereo not shown) [7-F14, 2-chloro-N-{1-[3-chloro-4-(trifluoromethyl)phenyl]ethyl}-N-methylacetamide] | 6.593%
CCOc1ccc(-n2c(C)cc(C(=O)CCl)c2C)cc1 [10-K08, 2-chloro-1-[1-(4-ethoxyphenyl)-2,5-dimethyl-1H-pyrrol-3-yl]ethan-1-one] | 38.75%
Cc1cc(NC(=O)CCl)c([N+](=O)[O-])cc1C [4-F21, 2-chloro-N-(4,5-dimethyl-2-nitrophenyl)acetamide] | 87.2797%
N#CC(=Cc1cc(F)ccc1F)C(=O)NC1CCCCC1 [8-G08, 2-cyano-N-cyclohexyl-3-(2,5-difluorophenyl)prop-2-enamide] | 64.3983%
CC(O)=C(C#N)C(=O)Nc1ccc(-c2ccccc2Cl)c(Cl)c1 [9-L22, 2-cyano-N-{2,2'-dichloro-[1,1'-biphenyl]-4-yl}-3-hydroxybut-2-enamide] | 33.2584%
Cc1ccccc1NC(=O)C(C#N)=Cc1ccc2c(c1)OCCO2 [8-J03, 2-cyano-3-(2,3-dihydro-1,4-benzodioxin-6-yl)-N-(2-methylphenyl)prop-2-enamide] | 129.461%

SMILES | % of control remaining
NC(=O)COc1ccc(C(=O)CCl)cc1 [10-M07, 2-[4-(2-chloroacetyl)phenoxy]acetamide] | 111.563%
N#CC(=Cc1cccc(O)c1)C(=O)NCCc1ccccc1 [8-N03, 2-cyano-3-(3-hydroxyphenyl)-N-(2-phenylethyl)prop-2-enamide] | 116.183%
Cc1nn(C)c(C)c1NC(=O)C(C)Cl (stereo not shown) [6-C07, 2-chloro-N-(1,3,5-trimethyl-1H-pyrazol-4-yl)propanamide] | 84.6829%
NC(=O)CCc1ccc(C(=O)CCl)cc1 [10-I03, 3-[4-(2-chloroacetyl)phenyl]propanamide] | 108.125%
O=C(CCl)Cc1ccc(Cl)c(Cl)c1 [10-E15, 1-chloro-3-(3,4-dichlorophenyl)propan-2-one] | 111.25%
C=CC(=O)NCC1(OC)CCC(C)CC1 (stereo not shown) [1-P08, N-[(1-methoxy-4-methylcyclohexyl)methyl]prop-2-enamide] | 89.3187%
CCn1ccc(CN(C)C(=O)CCl)n1 [5-K06, 2-chloro-N-[(1-ethyl-1H-pyrazol-3-yl)methyl]-N-methylacetamide] | 77.5956%
C=CC(=O)N1CCN(Cc2cc(=O)n3ccsc3n2)CC1 [3-F22, 7-{[4-(prop-2-enoyl)piperazin-1-yl]methyl}-5H-[1,3]thiazolo[3,2-a]pyrimidin-5-one] | 101.698%
COc1ccc(C(=O)CCl)c(OC)c1 [10-G18, 2-chloro-1-(2,4-dimethoxyphenyl)ethan-1-one] | 124.375%
COc1ccc(OC)c(-c2csc(NC(=O)CCl)n2)c1 [4-H12, 2-chloro-N-[4-(2,5-dimethoxyphenyl)-1,3-thiazol-2-yl]acetamide] | 86.8985%
CC(Cl)C(=O)N(Cc1nnc(-c2ccccc2Cl)o1)C1CC1 (stereo not drawn) [5-B17, 2-chloro-N-{[5-(2-chlorophenyl)-1,3,4-oxadiazol-2-yl]methyl}-N-cyclopropylpropanamide] | 92.5319%
O=C(CCl)NCC1CCCN(C(=O)C(F)(F)F)C1 (stereo not shown) [7-N18, 2-chloro-N-{[1-(2,2,2-trifluoroacetyl)piperidin-3-yl]methyl}acetamide] | 107.378%
C=CC(=O)NCc1cc(Cl)cc(S(C)(=O)=O)c1 [3-N15, N-[(3-chloro-5-methanesulfonylphenyl)methyl]prop-2-enamide] | 97.5185%
O=C1C=CC(=O)N1c1ccccc1Sc1ccc(Cl)cc1 [10-A03, 1-{2-[(4-chlorophenyl)sulfanyl]phenyl}-2,5-dihydro-1H-pyrrole-2,5-dione] | 10.9375%
O=C(Nc1nccs1)N1CCSSCC1 [10-O22, N-(1,3-thiazol-2-yl)-1,2,5-dithiazepane-5-carboxamide] | 109.063%
N#CC(=Cc1cccc2ccccc12)C(=O)NCc1ccccc1 [8-O19, N-benzyl-2-cyano-3-(naphthalen-1-yl)prop-2-enamide] | 104.896%
Cc1cc(C(=O)CCl)c(C)n1CCc1cccs1 [10-F16, 2-chloro-1-{2,5-dimethyl-1-[2-(thiophen-2-yl)ethyl]-1H-pyrrol-3-yl}ethan-1-one] | 20.3125%
Cc1cc(C(=O)CCl)c(C)n1-c1ccccc1 [10-L20, 2-chloro-1-(2,5-dimethyl-1-phenyl-1H-pyrrol-3-yl)ethan-1-one] | 127.188%
N#CC(=Cc1ccccc1)C(=O)NC1CCCCCCC1 [8-G17, 2-cyano-N-cyclooctyl-3-phenylprop-2-enamide] | 98.9212%
CN1C=CC(=C(C#N)C(=O)CCl)C=C1 [10-G21, 4-chloro-2-(1-methyl-1,4-dihydropyridin-4-ylidene)-3-oxobutanenitrile] | 112.5%
CC(Cl)C(=O)N(C)C1CCN(c2ccccn2)CC1 (stereo not shown) [6-J20, 2-chloro-N-methyl-N-[1-(pyridin-2-yl)piperidin-4-yl]propanamide] | 95.6098%
